In PubChem BioAssay AID1159580 (chemical genetic matrix, 2015):
Several values for one entry are separate records, joined by “and”; a condition that tells them apart may be missing. Equal values may be shown once. The whole screen tested about 5,500 compounds, of which about 2,000 (36%) were called active. Roughly 18% stayed inconclusive and do not appear here. Cut-off read from the data, not from the text of the source: active = normalized growth mostly below about 0.91 (no sharp cut-off); inconclusive = no clear call, values can overlap the other calls; inactive = mostly above about 0.92. This is one part of the list.

Test: chemical genetic growth profiling, strain panel (AID 1159580);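 note: tested at 20 µM; growth read once vehicle control cultures reached saturation at 30 °C; 1 = growth at the plate median or of vehicle wells; lower values mean less growth of the strain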
Settings: S. cerevisiae deletion strains, growth OD

Measured: normalized growth

C=C[C@H]1CN2CC[C@H]1C[C@@H]2[C@H](O)c1ccnc2ccccc12
inactive: locus YAL013W, strain DEP1, hits give low values 1 | locus YAL021C, strain ccr4, hits give low values 1.01 | locus YAL026C, strain drs2, hits give low values 0.994 | locus YAL030W, strain snc1, hits give low values 0.999 | locus YBL061C, strain skt5, hits give low values 0.992 | locus YBR009C, strain hhf1, hits give low values 0.988 | locus YBR021W, strain FUR4, hits give low values 1.02 | locus YBR023C, strain chs3, hits give low values 0.981 | locus YBR171W, strain sec66, hits give low values 0.988 | locus YBR229C, strain ROT2, hits give low values 0.995 | locus YBR231C, strain swc5, hits give low values 0.989 | locus YBR279W, strain paf1, hits give low values 0.996 | locus YCL011C, strain gbp2, hits give low values 0.988 | locus YCL016C, strain dcc1, hits give low values 0.979 | locus YCL029C, strain bik1, hits give low values 0.973 | locus YCL069W, strain vba3, hits give low values 0.987 | locus YCR088W, strain abp1, hits give low values 0.994 | locus YDL005C, strain med2, hits give low values 0.975 | locus YDL035C, strain GPR1, hits give low values 1.02 | locus YDL040C, strain nat1, hits give low values 0.983 | locus YDL074C, strain BRE1, hits give low values 0.999 | locus YDL101C, strain DUN1, hits give low values 0.985 | locus YDL134C, strain PPH21, hits give low values 0.997 | locus YDL185W, strain tfp1, hits give low values 0.976 | locus YDL192W, strain arf1, hits give low values 0.98 | locus YDR001C, strain nth1, hits give low values 0.985 | locus YDR069C, strain doa4, hits give low values 0.996 | locus YDR101C, strain arx1, hits give low values 0.985 | locus YDR137W, strain rgp1, hits give low values 0.99 | locus YDR150W, strain NUM1, hits give low values 0.986 | locus YDR159W, strain sac3, hits give low values 1.02 | locus YDR162C, strain NBP2, hits give low values 0.988 | locus YDR195W, strain ref2 0.989 | locus YDR297W, strain sur2, hits give low values 1.01 | locus YDR318W, strain mcm21, hits give low values 0.985 | locus YDR334W, strain swr1, hits give low values 0.977 | locus YDR335W, strain msn5, hits give low values 0.99 | locus YDR388W, hits give low values 0.988 | locus YDR392W, strain spt3, hits give low values 0.973 | locus YDR502C, strain sam2, hits give low values 0.982 | locus YEL003W, strain gim4, hits give low values 0.989 | locus YEL037C, strain rad23, hits give low values 0.983 | locus YEL061C, strain CIN8 (second series), hits give low values 0.993 | locus YEL061C, strain CIN8, hits give low values 0.998 | locus YER015W, strain faa2, hits give low values 0.986 | locus YER016W, strain bim1, hits give low values 0.987 | locus YER110C, hits give low values 0.981 | locus YER111C, strain swi4, hits give low values 0.975 | locus YER155C, strain BEM2 (second series), hits give low values 0.972 | locus YER155C, strain BEM2, hits give low values 0.995 | locus YER167W, strain BCK2, hits give low values 1 | locus YFR010W, strain ubp6, hits give low values 0.999 | locus YGL078C, strain dbp3, hits give low values 1.01 | locus YGL086W, strain mad1, hits give low values 1.01 | locus YGL167C, strain pmr1, hits give low values 0.993 | locus YGL173C, strain kem1, hits give low values 0.981 | locus YGL227W, strain vid30, hits give low values 0.984 | locus YGL240W, strain doc1, hits give low values 0.986 | locus YGL248W, strain PDE1, hits give low values 0.994 | locus YGL253W, strain hxk2, hits give low values 0.994 | locus YGR078C, strain PAC10, hits give low values 0.988 | locus YGR135W, strain pre9, hits give low values 0.978 | locus YGR229C, strain SMI1, hits give low values 1.02 | locus YGR252W, strain gcn5, hits give low values 1.17 | locus YHR013C, strain ard1, hits give low values 0.962 | locus YHR027C, strain rpn1, hits give low values 0.992 | locus YHR030C, strain SLT2, hits give low values 0.994 and 0.988 | locus YHR079C, strain IRE1 (second series), hits give low values 0.979 | locus YHR079C, strain IRE1, hits give low values 1 | locus YHR094C, strain hxt1, hits give low values 0.97 | locus YHR129C, strain ARP1, hits give low values 0.989 | locus YHR142W, strain chs7, hits give low values 0.974 | locus YHR200W, strain rpn10, hits give low values 0.994 | locus YIL066C, strain RNR3, hits give low values 0.992 | locus YIL073C, strain SPO22, hits give low values 0.928 | locus YIL125W, strain kgd1, hits give low values 0.988 | locus YIR030C, strain dcg1, hits give low values 0.989 | locus YJL092W, strain hpr5, hits give low values 0.99 | locus YJL095W, strain BCK1 (second series), hits give low values 0.985 | locus YJL095W, strain BCK1, hits give low values 0.977 and 1 | locus YJL115W, strain asf1, hits give low values 0.972 | locus YJL129C, strain trk1, hits give low values 0.992 | locus YJL134W, strain LCB3, hits give low values 0.992 | locus YJL154C, strain vps35, hits give low values 0.971 | locus YJL164C, strain tpk1, hits give low values 0.987 | locus YJL166W, strain qcr8, hits give low values 1 | locus YJL168C, strain set2, hits give low values 0.983 | locus YJL187C, strain SWE1 (second series), hits give low values 0.956 | locus YJR043C, strain POL32, hits give low values 0.996 | locus YJR066W, strain TOR1, hits give low values 0.989 | locus YJR075W, strain HOC1, hits give low values 0.978
